Laboratory results reported in PubChem BioAssay (NCATS).
Records with an inconclusive call do not appear. Activity calls are given as the source filed them. The call rests on the fitted dose curve; in most records, active means well fitted curve in the direction sought with a large enough effect; inconclusive means small, poorly fitted or top-dose-only effect, or another doubt; inactive means no such curve, though single readings can be large; an effect the other way counts as inactive or inconclusive. *1 amine or outer side, *2 acyl side, *3 side chain or, on linkers, in order; H or OH if unused. Where a SMILES comes first, the peptide text is derived from it. [ ]: non-standard residue; d: D form. X4 = CC(C)=CCc1cc(C(O)C(N[*:1])C(=O)[*:2])ccc1O

Legend:
C33A = assay: Primary qHTS to identify gynecologic anti-cancer compounds using libraries of approved drugs and bioactive compounds (AID 1345084); conditions: Gynecologic cancer cell panel viability, ATPlite luminescence, 48 h; series mostly up to 57.5 µM; further: on the % scale 0 is the no-effect control and ±100 the full control effect; nearly all actives have a fitted effect of over 55% in size
In short: (§1)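 48 h compound exposure at 37 C, 5% CO2; five-point qHTS. ATPlite luminescence readout of cell ATP.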

CAOV3 = assay: as above; conditions: Gynecologic cancer cell panel viability, ATPlite luminescence, 48 h; series mostly up to 57.5 µM
In short: as §1

CASKI = assay: as above; conditions: Gynecologic cancer cell panel viability, ATPlite luminescence, 48 h; series mostly up to 57.5 µM
In short: as §1

Es-2 = assay: as above; conditions: Gynecologic cancer cell panel viability, ATPlite luminescence, 48 h; series mostly up to 57.5 µM
In short: as §1

HeLa = assay: as above; conditions: Gynecologic cancer cell panel viability, ATPlite luminescence, 48 h; series mostly up to 57.5 µM
In short: as §1

Hek293T = assay: as above; conditions: Gynecologic cancer cell panel viability, ATPlite luminescence, 48 h, control line for the selectivity index; series mostly up to 57.5 µM
In short: as §1

JEG-3 = assay: as above; conditions: Gynecologic cancer cell panel viability, ATPlite luminescence, 48 h; series mostly up to 57.5 µM
In short: as §1

OV90 = assay: as above; conditions: Gynecologic cancer cell panel viability, ATPlite luminescence, 48 h; series mostly up to 57.5 µM
In short: as §1

NIH3T3 = assay: qHTS assay to identify novel small-molecules to repurpose for Merkel cell carcinoma treatment (AID 1296009); conditions: MCC and control cell lines, CellTiter-Glo viability, 72 h; at 44.8 µM (top of the series) unless noted; further: nearly all actives have a fitted effect of over 60% in size
In short: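 Cells were incubated with compound for 72 hr at 37 degree celsius before CellTiter-Glo addition. Luminescence was normalized with no-cell wells as full cytotoxicity and DMSO as baseline.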

SKOV3 = assay: Primary qHTS to identify gynecologic anti-cancer compounds using libraries of approved drugs and bioactive compounds (AID 1345084); conditions: Gynecologic cancer cell panel viability, ATPlite luminescence, 48 h; series mostly up to 57.5 µM; further: on the % scale 0 is the no-effect control and ±100 the full control effect; nearly all actives have a fitted effect of over 55% in size
In short: as §1

Tov-21-G = assay: as above; conditions: Gynecologic cancer cell panel viability, ATPlite luminescence, 48 h; series mostly up to 57.5 µM
In short: as §1

Tov112D = assay: as above; conditions: Gynecologic cancer cell panel viability, ATPlite luminescence, 48 h; series mostly up to 57.5 µM
In short: as §1

PA-1 = assay: as above; conditions: Gynecologic cancer cell panel viability, ATPlite luminescence, 48 h; series mostly up to 57.5 µM
In short: as §1

C[C@@H]1O[C@@H](O[C@H]2[C@H](OC(=O)[C@]34CCC(C)(C)C[C@H]3C3=CCC5[C@@]6(C)CC[C@H](O[C@@H]7O[C@H](C(=O)O)[C@@H](O)[C@H](O)[C@H]7O[C@@H]7O[C@H](CO)[C@H](O)[C@H](O)[C@H]7O)[C@@](C)(C=O)C6CC[C@@]5(C)[C@]3(C)C[C@H]4O)O[C@H](C)[C@H](O[C@@H]3O[C@H](C)[C@H](O)[C@H](O)[C@H]3O)[C@@H]2O)[C@H](O)[C@H](O)[C@H]1O[C@@H]1OC[C@@H](O)[C@H](O[C@@H]2O[C@H](CO)[C@@H](O)[C@H](O)[C@H]2O)[C@H]1O (some centres not stated)
inactive: activity change, negative = cytotoxicity (C33A) 29.4% [at 6.55 µM] | activity change, negative = cytotoxicity (CAOV3) 2.56% [at 6.55 µM] | activity change, negative = cytotoxicity (CASKI) 4.26% [at 6.55 µM] | activity change, negative = cytotoxicity (Es-2) 0.809% [at 6.55 µM] | activity change, negative = cytotoxicity (HeLa) 3.75% [at 6.55 µM] | activity change, negative = cytotoxicity (Hek293T) 8.68% [at 6.55 µM] | activity change, negative = cytotoxicity (JEG-3) -1.59% [at 6.55 µM] | activity change, negative = cytotoxicity (OV90) -26.3% [at 6.55 µM]

CC1(C)CCC[C@@]2(C)C1[C@H](OC(=O)/C=C/C=C/C(=O)O)C=C1COC(=O)[C@@]12O (some centres not stated)
inactive: outcome (NIH3T3) | Potency (C33A) | Potency (CAOV3) | Potency (CASKI) | Potency (Es-2) | Potency (HeLa) | Potency (Hek293T) | Potency (JEG-3) | Potency (OV90) | Potency (SKOV3) | Potency (Tov-21-G) | Potency (Tov112D)

CC(C)=CCc1cc(C(O)C2NC(=O)CNC(=O)C(Cc3c[nH]c4ccccc34)NC(=O)C3CCCN3C(=O)CNC(=O)C(C(C)C)NC(=O)CNC2=O)ccc1O (configuration not stated) (cyclo(G[X4]GVGPW); configuration not given here)
inactive: outcome (NIH3T3) inactive [at 9.27 µM] | activity change, negative = cytotoxicity (C33A) 7.59% [at 11.6 µM] | activity change, negative = cytotoxicity (CAOV3) -21.2% [at 11.6 µM] | activity change, negative = cytotoxicity (CASKI) -0.505% [at 11.6 µM] | activity change, negative = cytotoxicity (Es-2) 0.641% [at 11.6 µM] | activity change, negative = cytotoxicity (HeLa) 5.32% [at 11.6 µM] | activity change, negative = cytotoxicity (Hek293T) -0.92% [at 11.6 µM] | activity change, negative = cytotoxicity (JEG-3) 7.66% [at 11.6 µM] | activity change, negative = cytotoxicity (OV90) 5.8% [at 11.6 µM] | activity change, negative = cytotoxicity (PA-1) -1.16% [at 11.6 µM] | activity change, negative = cytotoxicity (SKOV3) 0% [at 11.6 µM] | activity change, negative = cytotoxicity (Tov-21-G) -4.16% [at 11.6 µM] | activity change, negative = cytotoxicity (Tov112D) -6.73% [at 11.6 µM]

C=C1C(=O)O[C@H](CCC)[C@H]1C(=O)O
inactive: outcome (NIH3T3) | Potency (CAOV3) | Potency (Es-2) | Potency (HeLa) | Potency (Hek293T) | Potency (JEG-3) | Potency (OV90) | Potency (PA-1) | Potency (Tov-21-G) | Potency (Tov112D)

O=C1CCC(=O)N(O)CCCCCNC(=O)CCC(=O)N(O)CCOCCNC(=O)CCC(=O)N(O)CCCCCN1
inactive: outcome (NIH3T3) inactive [at 17.4 µM] | Potency (C33A) | Potency (CASKI) | Potency (Es-2) | Potency (HeLa) | Potency (Hek293T) | Potency (JEG-3) | Potency (OV90) | Potency (PA-1) | Potency (SKOV3) | Potency (Tov-21-G) | Potency (Tov112D)

CC(C)(C)C(=O)CN1C(=O)[C@H](NC(=O)Nc2cccc(C(=O)O)c2)CN(C2CCCCC2)c2ccccc21
inactive: Potency (C33A) | Potency (CAOV3) | Potency (CASKI) | Potency (Es-2) | Potency (HeLa) | Potency (Hek293T) | Potency (JEG-3) | Potency (OV90) | Potency (PA-1) | Potency (SKOV3) | Potency (Tov-21-G) | Potency (Tov112D)

CCOc1cc(CC(=O)NC(CC(C)C)c2ccccc2N2CCCCC2)ccc1C(=O)O (configuration not stated)
inactive: outcome (NIH3T3) | Potency (C33A) | Potency (CAOV3) | Potency (CASKI) | Potency (Es-2) | Potency (HeLa) | Potency (Hek293T) | Potency (JEG-3) | Potency (OV90) | Potency (PA-1) | Potency (Tov-21-G) | Potency (Tov112D)

CCCCCCOc1cc2c(cc1N(C)c1ncc(C(=O)O)cn1)C(C)(C)CCC2(C)C
inactive: outcome (NIH3T3) | Potency (C33A) | Potency (CAOV3) | Potency (CASKI) | Potency (Es-2) | Potency (HeLa) | Potency (Hek293T) | Potency (JEG-3) | Potency (OV90) | Potency (PA-1) | Potency (SKOV3) | Potency (Tov-21-G) | Potency (Tov112D)

CC(=O)O[C@@H]1[C@H](O)[C@@H](O[C@@H]2O[C@@H](C)[C@H](O[C@@H]3OC[C@@H](O)[C@H](O[C@@H]4OC[C@@H](O)[C@H](O)[C@H]4O)[C@H]3O)[C@@H](O[C@@H]3O[C@H](CO)[C@@H](O)[C@H](O)[C@H]3O)[C@H]2O)[C@H](OC(=O)[C@]23CCC(C)(C)C[C@H]2C2=CCC4[C@@]5(C)CC[C@H](O[C@@H]6O[C@H](C(=O)O)[C@@H](O)[C@H](O[C@@H]7OC[C@@H](O)[C@H](O)[C@H]7O)[C@H]6O[C@@H]6O[C@H](CO)[C@H](O)[C@H](O)[C@H]6O)[C@@](C)(C=O)C5CC[C@@]4(C)[C@]2(C)CC3)O[C@@H]1C (some centres not stated)
inactive: outcome (NIH3T3) inactive [at 4.96 µM] | activity change, negative = cytotoxicity (C33A) 0.359% [at 6.55 µM] | activity change, negative = cytotoxicity (CAOV3) 19.4% [at 6.55 µM] | activity change, negative = cytotoxicity (CASKI) -13.6% [at 6.55 µM] | activity change, negative = cytotoxicity (Es-2) -2.98% [at 6.55 µM] | activity change, negative = cytotoxicity (HeLa) 2.25% [at 6.55 µM] | activity change, negative = cytotoxicity (Hek293T) -2.1% [at 6.55 µM] | activity change, negative = cytotoxicity (JEG-3) -8.94% [at 6.55 µM] | activity change, negative = cytotoxicity (PA-1) -3.62% [at 6.55 µM] | activity change, negative = cytotoxicity (Tov-21-G) -5.86% [at 6.55 µM] | activity change, negative = cytotoxicity (Tov112D) 7.57% [at 6.55 µM]

CO/N=C(/C(=O)N[C@@H]1C(=O)N2C(C(=O)O)=C(Cn3ccc(=N)n3CCO)CS[C@H]12)c1csc(N)n1
inactive: outcome (NIH3T3) | Potency (C33A) | Potency (CASKI) | Potency (Es-2) | Potency (HeLa) | Potency (Hek293T) | Potency (JEG-3) | Potency (OV90) | Potency (PA-1) | Potency (SKOV3) | Potency (Tov-21-G) | Potency (Tov112D)

c1cc(OCCCN2CCCCC2)ccc1CN1CCCCC1
inactive: outcome (NIH3T3) | Potency (C33A) | Potency (CAOV3) | Potency (CASKI) | Potency (Es-2) | Potency (HeLa) | Potency (Hek293T) | Potency (JEG-3) | Potency (OV90) | Potency (PA-1) | Potency (SKOV3) | Potency (Tov-21-G) | Potency (Tov112D)

COc1ccc(CCO[C@@H]2CCCC[C@H]2N2CC[C@@H](O)C2)cc1OC
inactive: outcome (NIH3T3) | Potency (C33A) | Potency (CAOV3) | Potency (CASKI) | Potency (Es-2) | Potency (HeLa) | Potency (Hek293T) | Potency (JEG-3) | Potency (OV90) | Potency (PA-1) | Potency (Tov-21-G) | Potency (Tov112D)

OC[C@H]1O[C@@H](Oc2cc(O)c3c(c2)O[C@@H](c2ccc(O)cc2)[C@H](O)C3)[C@H](O)[C@@H](O)[C@@H]1O
inactive: outcome (NIH3T3) inactive [at 17.4 µM] | Potency (C33A) | Potency (CASKI) | Potency (Es-2) | Potency (HeLa) | Potency (Hek293T) | Potency (JEG-3) | Potency (OV90) | Potency (PA-1) | Potency (SKOV3) | Potency (Tov-21-G) | Potency (Tov112D)
